# Assay results from PubChem BioAssay.
# Several values for one entry are separate records, joined by “and”; a condition that tells them apart may be missing. Identical values can stand only once. Activity calls are given as the source filed them. Unless noted, no stated cut-off is given here; in the data, active means inhibition above about 80%; inactive means the rest.
# Assays:
# [1] = growth inhibition, single agent or in combination, cell-based, chromothripsis tumors, cisplatin or BGB combos (AID 1671449); settings: LFS_MB_P medulloblastoma cells;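 further: cells exposed for 96 hours; 0% = vehicle DMSO and 100% = killing by high DMSO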
# [2] = growth inhibition, single agent and combos, cell-based, chromothripsis tumors, cisplatin or BGB combos (AID 1671450); settings: HDN33 neuroblastoma cells, stronger effect = higher value;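 further: cells exposed to compound for four days; 0% = vehicle DMSO and 100% = cell killing by high DMSO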
# [3] = growth inhibition, single agents and combos, HTB85, cell-based, BGB or cisplatin IC20 combos, synergistic combos for chromothripsis tumors (AID 1671453); settings: HTB85 osteosarcoma cells, drug combinations, stronger effect = higher value;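 further: cells exposed for 96 hours before readout; 0% = vehicle DMSO and 100% = high DMSO killing control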
# [4] = CRL1545 cell growth, single agent and combined, cisplatin and BGB IC20 combos (AID 1671464); settings: CRL1545 osteosarcoma cells, stronger effect = higher value;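 further: cells exposed to compound for 96 hours before readout; 0% = vehicle DMSO and 100% = high DMSO killing control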
# [5] = growth inhibition, single agents and combos, ICB984, cell-based, cisplatin or BGB combos, synergistic combos for chromothripsis tumors (AID 1671451; call rule not given here;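 further: cells exposed for 96 hours before readout; 0% = vehicle DMSO and 100% = killing by high DMSO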); settings: ICB984 medulloblastoma cells, drug combinations, stronger effect = higher value
# [6] = growth inhibition, single agents and combos, LFS_MB_1R, cell-based, cisplatin or BGB combos, synergistic combos for chromothripsis tumors (AID 1671452); settings: LFS_MB_1R medulloblastoma cells, stronger effect = higher value;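 further: cells exposed for 96 hours before readout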
# [7] = growth inhibition, single agents and combos, CRL2098, cell-based, BGB or cisplatin IC20 combos, synergistic combos for chromothripsis tumors (AID 1671454); settings: CRL2098 osteosarcoma cells, drug combinations, stronger effect = higher value;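 further: cells exposed for 96 h before readout; 0% = vehicle DMSO and 100% = killing by high DMSO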
# [8] = growth inhibition, single agents and combos, HD-MB03, cell-based, BGB or cisplatin IC20 combos, synergistic combos for chromothripsis tumors (AID 1671455; in the data active means inhibition above about 83%;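 further: 0% = vehicle DMSO and 100% = high DMSO as cytotoxic control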); settings: HD-MB03 medulloblastoma cells, stronger effect = higher value
# [9] = growth inhibition, single agents and combos, UWB1.289, cell-based, BGB or cisplatin combos, synergistic combos for chromothripsis tumors (AID 1671456); settings: UWB1.289 ovarian carcinoma cells, stronger effect = higher value;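 further: cells exposed to compound for four days; 0% = vehicle DMSO and 100% = killing by high DMSO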
# [10] = growth inhibition, single agents and combos, LFS_MB_2R, cell-based, cisplatin combos, synergistic combos for chromothripsis tumors (AID 1671457); settings: LFS_MB_2R medulloblastoma cells, stronger effect = higher value;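 further: cells exposed to compound for four days before readout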
# [11] = growth inhibition, MDA-MB-436, cell-based, BGB or cisplatin combos, synergistic combos for chromothripsis tumors (AID 1671458; call rule not given here;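 further: cells exposed for 96 hours; 0% = vehicle DMSO and 100% = killing by high DMSO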); settings: MDA-MB-436 breast carcinoma growth inhibition, drug combinations, stronger effect = higher value
# [12] = UWB1.289_BRCA1 ovarian cancer growth, cell-based, BGB or cisplatin combinations (AID 1671459); settings: UWB1.289 BRCA1 ovarian carcinoma, drug combinations, stronger effect = higher value
# [13] = drug combination toxicity in non-malignant astrocytes – cell-based, BGB or cisplatin IC20 combos, cytotoxicity control for chromothriptic childhood tumor combination screen (AID 1671460); settings: Human astrocytes, viability inhibition, drug combinations, at 0.5 µM, stronger effect = higher value;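 further: cells exposed to compounds for 96 hours before viability readout; 0% = vehicle and 100% = killing control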
# [14] = BT084 cell growth, single and combined drugs, ICGC_MB145, cisplatin and BGB IC40 combos (AID 1671461); settings: BT084 medulloblastoma cells, drug combinations, stronger effect = higher value;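 further: cells exposed to drugs for 96 hours; 0% = vehicle DMSO and 100% = high DMSO full killing control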
# [15] = RCMB18 cell growth, single agent and combined, cisplatin and BGB IC40 combos (AID 1671462); settings: RCMB18 medulloblastoma cells, stronger effect = higher value;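 further: cells exposed to compound for four days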
# [16] = measured here: combination with cisplatin, at 5 µM, stronger effect = higher value
# [17] = measured here: with cisplatin IC20, at 5 µM
# [18] = measured here: combination with BGB IC40, at 0.05 µM
# [19] = measured here: with BGB IC20 combination, at 0.5 µM
# [20] = measured here: with cisplatin IC20 combination, at 0.5 µM
# [21] = measured here: combination with cisplatin, at 0.5 µM
# [22] = measured here: combination with cisplatin, at 5 µM
smiles,measurement,setting,value
COc1cccc2c1C(=O)c1c(O)c3c(c(O)c1C2=O)CC(O)(C(=O)CO)CC3OC1CC(N)C(O)C(C)O1 (stereo not drawn),inhibition,[1]; [16],118% and 119% and 108%
same,inhibition,"[2]; single agent, at 5 µM",99.7% and 99.6%
same,inhibition,[3]; at 0.5 µM,98.7% (active) and 98.9% (active) and 98.5% (active)
same,inhibition,[3]; [17],99.4% and 99.6% and 99.7%
same,inhibition,"[4]; single agent, at 5 µM",99.7% and 99.6% and 99.8%
O=C1C(=Cc2cccnc2)C(=O)c2ccccc21,inhibition,"[1]; at 0.5 µM, stronger effect = higher value",-18.2% (inactive)
same,inhibition,"[1]; measured here: combination with BGB IC20, at 0.005 µM",-17.1%
same,inhibition,"[1]; measured here: combination with BGB IC40, at 0.005 µM",67.5%
same,inhibition,[1]; [18],-27.5%
same,inhibition,"[1]; measured here: combination with cisplatin, at 0.5 µM, stronger effect = higher value",-45.6%
same,inhibition,[1]; [16],-16.1%
same,inhibition,"[2]; BGB combo, at 5 µM",-24.2%
same,inhibition,[2]; at 0.5 µM,-0.8% (inactive)
same,inhibition,"[2]; cisplatin combo, at 5 µM",-15.7%
same,inhibition,[2]; [19],-14.2%
same,inhibition,[2]; [20],14.1%
same,inhibition,"[2]; single agent, at 5 µM",-16.1%
same,inhibition,"[5]; BGB IC20 combo, at 0.005 µM",0.337%
same,inhibition,"[5]; BGB IC40 combo, at 0.005 µM",-13.1%
same,inhibition,"[5]; BGB IC40 combo, at 0.05 µM",-4.84%
same,inhibition,[5]; at 0.5 µM,-25.7% (inactive)
same,inhibition,"[5]; cisplatin combo, at 0.05 µM",-10.2%
same,inhibition,"[5]; cisplatin combo, at 0.5 µM",-37.3%
same,inhibition,"[5]; cisplatin combo, at 5 µM",-28.8%
same,inhibition,"[5]; measured here: 5 uM single agent, at 5 µM",-20.5%
same,inhibition,[6]; at 0.5 µM,-8.72% (inactive)
same,inhibition,[6]; [18],-20.3%
same,inhibition,[6]; [21],-8.61%
same,inhibition,[6]; [22],-32.8%
same,inhibition,[3]; at 0.5 µM,-5.81% (inactive)
same,inhibition,"[3]; measured here: with BGB IC20, at 0.5 µM",0.006%
same,inhibition,"[3]; measured here: with BGB IC20, at 5 µM",-4.06%
same,inhibition,"[3]; measured here: with cisplatin IC20, at 0.5 µM",-17.7%
same,inhibition,[3]; [17],0.224%
same,inhibition,"[3]; single agent, at 5 µM",6.13%
same,inhibition,[7]; at 0.5 µM,-26.6% (inactive)
same,inhibition,"[7]; measured here: combination with BGB at IC20, at 0.5 µM",-25.9%
same,inhibition,"[7]; measured here: combination with cisplatin at IC20, at 0.5 µM",-22.2%
same,inhibition,[8]; at 0.5 µM,-8.47% (inactive)
same,inhibition,"[8]; measured here: combo with BGB at IC20, at 0.5 µM",-12%
same,inhibition,"[8]; measured here: combo with cisplatin at IC20, at 0.5 µM",-5.96%
same,inhibition,[9]; at 0.5 µM,0.75% (inactive)
same,inhibition,"[9]; measured here: inhibition with BGB combination, at 0.05 µM",2.81%
same,inhibition,"[9]; measured here: inhibition with cisplatin combination, at 0.05 µM",-5.97%
same,inhibition,[10]; at 0.5 µM,-15.3% (inactive)
same,inhibition,[10]; [21],-19.2%
same,inhibition,[10]; [22],-18.7%
same,inhibition,[11]; at 0.5 µM,-13.9% (inactive)
same,inhibition,"[11]; measured here: BGB combination, at 0.5 µM",-13.8%
same,inhibition,"[11]; measured here: BGB combination, at 5 µM",-19.4%
same,inhibition,"[11]; measured here: cisplatin combination, at 0.5 µM",-27.6%
same,inhibition,"[11]; measured here: cisplatin combination, at 5 µM",-23.4%
same,inhibition,"[12]; BGB combination, concentration series, at 5 µM",-3.65%
same,inhibition,[12]; at 0.5 µM,-0.75% (inactive)
same,inhibition,"[12]; cisplatin combination, concentration series, at 5 µM",4.94%
same,inhibition,[13],5.07% (inactive)
same,inhibition,[13]; measured here: combo with BGB IC20,-3.05%
same,inhibition,[13]; measured here: combo with cisplatin IC20,0.407%
same,inhibition,[14]; at 0.5 µM,-7.01% (inactive)
same,inhibition,"[14]; cisplatin combination, at 0.5 µM",-1.5%
same,inhibition,"[14]; cisplatin combination, at 5 µM",-101%
same,inhibition,"[14]; measured here: BGB IC40 combination 0.05 uM, at 0.05 µM",-30.3%
same,inhibition,"[14]; single agent, at 5 µM",9.68%
same,inhibition,[15]; at 0.5 µM,-13.1% (inactive)
same,inhibition,"[15]; cisplatin combo, at 5 µM",4.14%
same,inhibition,"[15]; measured here: BGB IC40 combination, at 0.05 µM",-19.1%
same,inhibition,[15]; [21],-37%
same,inhibition,"[15]; single agent, at 5 µM",-5.07%
same,inhibition,[4]; at 0.5 µM,3.87% (inactive)
same,inhibition,[4]; [19],-10.3%
same,inhibition,[4]; [20],9.52%
same,inhibition,"[4]; single agent, at 0.05 µM",-45.6%
same,inhibition,"[4]; single agent, at 5 µM",-28.3%
